Each structure is given as a SMILES string. Potency and affinity values are given separately. The source made the active and inactive calls.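 Rule for the calls: active = signal-lowering compounds whose fitted half-maximal concentration is at or below twice the top tested dose in every run; inconclusive = runs disagree, flat 30 to 70% inhibition, or poor curve fit; inactive = the rest.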

The target of the assay is Protein S100-A4 (Homo sapiens) (UniProt P26447). As to the kind of experiment: S100A4-myosin IIA binding inhibitor potency, dose response, biochemical, fluorescence polarization, cherry-picked hits (AID 687001). As to conditions: FP, S100A4/TAMRA-myosin IIA peptide binding; series mostly up to 11 µM.
Sequence of Protein S100-A4 (Homo sapiens) (P26447 whole entry, looked up): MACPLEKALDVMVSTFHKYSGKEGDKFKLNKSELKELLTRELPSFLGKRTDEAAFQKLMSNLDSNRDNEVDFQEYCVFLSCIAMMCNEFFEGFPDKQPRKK
Consider `C[C@H](CO)N1C[C@H](C)[C@@H](CN(C)CC2CC2)OCc2cnnn2CCCC1=O`, for which the molecule was classed as inactive. Under `Cc1ccc(C(=O)Nc2ccc(N3CCOCC3)cc2)cc1` stands “inactive”. Under `COc1ccc2c3c(n(C)c2c1)[C@@H](CO)N(C(=O)Nc1ccc(F)cc1)CC31CCN(C)CC1` stands “inactive”. Then `O=C(/C=C(\Nc1ccc(Cl)c(C(F)(F)F)c1)c1ccccc1)c1ccccc1`, with “inactive”; and `CNC[C@H]1Oc2c(NC(=O)Nc3ccc(C(F)(F)F)cc3)cccc2C(=O)N([C@@H](C)CO)C[C@H]1C`, with “inactive”; and `CCOC1=C2[C@H](c3ccccc3)N(S(=O)(=O)c3ccc(C)cc3)C(C(C)(C)C)[C@H]2C(C#N)(C#N)C(C#N)(C#N)C1` (stereo partly drawn), with “inactive”.

`Cc1ccc(C(=O)C2=C(O)C(=O)N(Cc3cccnc3)C2c2cccc([N+](=O)[O-])c2)o1` (stereo not drawn): the call was inactive. Under `COc1ccc(CN(C)C[C@H]2OCCCC[C@@H](C)Oc3ccc(NC(=O)Nc4ccc5c(c4)OCO5)cc3C(=O)N([C@H](C)CO)C[C@H]2C)cc1` stands “inactive”. Under `Clc1ccc(-c2nc(CSc3ccccn3)cs2)cc1` stands “inactive”. Under `Cc1ccc(C(=O)NC2CC(=O)N(c3ccc4c(c3)OCCO4)C2)cc1[N+](=O)[O-]` (stereo not drawn) stands “inactive”; under `Cn1cnc(S(=O)(=O)N[C@@H]2C=C[C@@H](CC(=O)NCC3CC3)O[C@H]2CO)c1`, “inactive”. With `CCCN(CC(=O)Nc1ccccc1C)C(=O)C1CC(=O)N(c2cccc(C)c2C)C1` (stereo not drawn), the call was inactive. Take `C[C@@H]1CN([C@@H](C)CO)C(=O)CCCn2nncc2CO[C@@H]1CN(C)S(=O)(=O)c1ccccc1`: the result was inactive.

For the molecule `COc1ccc2c(c1)CCC/C2=N\Nc1nc(C(=O)NN)cs1`, the outcome was inactive.

In the case of `CO[C@@H]1CC[C@H]2CCOc3c(C#N)cccc3C(=O)N(C)C[C@H](C)C(=O)N(C)C[C@H]1O2`, the molecule was classed as inactive. Then `COc1cc(NS(=O)(=O)c2ccc(NC(=O)c3ccc([N+](=O)[O-])cc3)cc2)ncn1`, with “inactive”; and `C=C1CCN([C@@H](Cc2ccccc2)C(=O)NC2CCN(Cc3ccccc3)CC2)S(=O)(=O)c2ccccc21`, with “inactive”; and `CCCCN1C[C@H](CSC)[C@@H](CC(=O)Nc2ccc(Br)cc2)C1=O`, with “inactive”. On to `O=C(Nc1ccc(S(=O)(=O)N2CCCCC2)cc1)C1CC(=O)N(Cc2ccccc2)C1` (stereo not drawn), for which the call was inactive.

For the molecule `Nn1c(SCc2ccccc2F)nnc1-c1cccnc1`, the molecule was classed as inactive. Then `CCOc1ccc(C(=O)NC2CCN(C(=O)Nc3ccc(F)cc3)CC2)cc1`, with “inactive”; and `Cc1ccc(-c2ccc(=O)n(Cc3ccc(F)cc3)n2)cc1`, with “inactive”; and `COc1ccccc1CNC(=O)COC(=O)CSc1ccc(Cl)cc1`, with “inactive”. Then `O=C(CSc1ccsc1[N+](=O)[O-])NCc1ccccc1`, with “inactive”; and `O=C(Nc1ccccc1F)N1C[C@@H]2[C@H](c3ccccc31)[C@@H](CO)N2C(=O)C1CCCC1`, with “inactive”; and `O=C(NCCS(=O)(=O)NCCc1ccccc1)c1ccccc1`, with “inactive”. Consider `CCn1nc(C(=O)Nc2cc(Cl)ccc2-n2cncn2)c2ccccc2c1=O`, for which the molecule was classed as inactive. On to `CO[C@H]1CN(C)C(=O)c2ccc(NS(=O)(=O)c3ccccc3)cc2OC[C@H](C)N(Cc2cccnc2)C[C@@H]1C`, for which the molecule was classed as inactive. Then `CN(C)C(=O)c1ccc(-c2ccc([C@@H]3[C@@H](CO)N4CCCCN(CC5CC5)C[C@@H]34)cc2)cc1`, with “inactive”. Under `CCC(c1nc2ccccc2[nH]1)n1c(-c2cccnc2)nc2ccccc21` (stereo not drawn) stands “inactive”; under `C[C@@H]1CN([C@@H](C)CO)C(=O)c2cc(NC(=O)CCCCCC(=O)Nc3ccccc3N)ccc2O[C@H]1CN(C)C(=O)Nc1ccc2c(c1)OCO2`, “inactive”. Then `CCCN(CCC)Cc1cc(=O)oc2cc(C)c(C)cc12`, with “inactive”. In the case of `O=C(CSc1nnc(NC(=O)C2CC2)s1)NCc1ccccc1Cl`, the result was inactive. Then `ON(CCc1ccncc1)Cc1ccccc1`, with “inactive”; and `CC1(C(=O)Nc2ccc3c(c2)OCO3)CCN1C(=O)Cc1cccc2ccccc12` (stereo not drawn), with “inactive”.

For the molecule `CO[C@@H]1CN(C)C(=O)c2cc(NS(=O)(=O)CC(F)(F)F)ccc2OC[C@@H](C)N(C)C[C@H]1C`, the outcome was inactive. As to `CC(=O)Nc1ccc2nsnc2c1`, the outcome was inactive. Then `Cc1ccc(C(=O)COC(=O)C2CC3CCCC(C2)C3=O)cc1[N+](=O)[O-]` (stereo not drawn), with “inactive”.

(Values after PubChem BioAssay AID687001 (Broad Institute, 2013).)
